In the OligoGym collection one finds sensor-assay potency score (higher = more potent) data, which are given here for 19 sequences.
Also: reference of the scale not given here.

One assay has as its target ALOX12B. Nature of the assay: pooled miR-30 sensor sort-seq; sequence = guide strand. The following applies: shRNA.
TTAAAGTTGATGAGAATTGGGA: the sensor-assay potency score (higher = more potent) was -0.16.
The same measure, in the same setting: with TACTTCTCCAGTGCATTCCACA the figure was -0.953; with TTTGCAGTCCAACAGGCCGCGG, -1.33.
The same measure, in the same setting: with AATGCTGTTGATCTGGACGGTG the figure was -0.387; with TCATTGAGGAGAACGGCCCGGC, 0.146.
TACTGGTACCCAAAGAAGGTGT: the sensor-assay potency score (higher = more potent) was -0.741.
On the same count and under the same terms, with TGCACATAGTTGCAGTACCAAG the figure was -2.04; with TCATCTGCTGTTGTCTTTCCTG, -0.399.

The next assay addresses ALPK1. The assay is described as above. The following applies: shRNA.
In the case of TAACTTCTTGAGACAGAGCTTC, the sensor-assay potency score (higher = more potent) was -0.293.
Regarding TAAATCGACCACAACATCTCTA, the sensor-assay potency score (higher = more potent) was found to be 0.166.
TTGAACTTGTAAATGTTCCTTC: the sensor-assay potency score (higher = more potent) is 0.693.
In turn, TTCACTAATTTCTTCTCCCTGC gave a sensor-assay potency score (higher = more potent) of -0.272.
On the same count and under the same terms, in the case of TTGTTCATAGAGTCTCTTGTTA it was 0.0334.
Same read-out and setting: in the case of TTGCAGAGGAACTAAACCCTGA it was -0.0397; in that of AAATCGACCACAACATCTCTAT, -0.634; in that of TATACAGACCGACTGCACCAGG, -1.24.
In turn, TCTGTTTTCACCACTTTCGTGT came in with a sensor-assay potency score (higher = more potent) of 0.311.
TTGATGAAGATGATGAACCCAA: the sensor-assay potency score (higher = more potent) stood at 0.0893.
Sequence TTCATTACATTCCACATGCTGG gave a sensor-assay potency score (higher = more potent) of -0.496.
